# Source: PubChem BioAssay (Tox21)
# Inconclusive results are not listed. Where a call stands in place of a potency, no number is given. Active and inactive are the calls of the source. Unless noted, the call rests on the fitted dose curve; in most records, active means well fitted curve in the direction sought with a large enough effect in the repeat runs; inconclusive means weak or mixed curves; inactive means no such curve, though single readings can be large; an effect the other way counts as inactive or inconclusive.
# Assays:
# [1] = qHTS assay to identify small molecule agonists of the sonic hedgehog signaling (Shh) pathway (AID 1259368; calls by dose curve; further: nearly all actives have a fitted effect of over 15% in size; further: potency means the concentration at half of the fitted maximal effect)
# In short: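 Read-out: firefly luciferase luminescence from a Gli1 response element reporter stably integrated in NIH/3T3-derived 3T3Gli1-Luc cells, measured 30 min at room temperature after reagent addition. Compound exposure lasted 24 hr at 37 C, 5% CO2.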
# [2] = qHTS assay to identify small molecule antagonists of the sonic hedgehog signaling (Shh) pathway (AID 1259369; calls by dose curve; further: nearly all actives have a fitted effect of over 45% in size; further: potency means the concentration at half of the fitted maximal effect)
# In short: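 Luminescence readout: firefly Luc under Gli1 response element in 3T3Gli1-Luc cells (NIH/3T3 clone). Antagonist mode, stimulation by conditioned medium; compound exposure 24hr at 37 C, 5% CO2.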
# [3] = qHTS assay to identify small molecule agonists of the androgen receptor (AR) signaling pathway in the presence of an antagonist - cell viability counter screen (AID 1259379);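 further: MDA-kb2 human breast cancer cells carrying an MMTV luciferase reporter; series mostly up to about 92 µM; nearly all actives have a fitted effect of over 25% in size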
# In short: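 Viability counter screen: CellTiter-Fluor fluorescence, measured in the same wells as the luciferase read-out. MDA-kb2 cells, 3,000/well, with nilutamide at 3.0uM final and compounds at 15 concentrations, 16 hr at 37C, 0% CO2.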
# [4] = qHTS assay to identify small molecule agonists of the estrogen receptor beta (ER-beta) signaling pathway - cell viability counter screen (AID 1259380); further: nearly all actives have a fitted effect of over 30% in size; further: potency means the concentration at half of the fitted maximal effect
# In short: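 Luminescence read-out (CellTiter-Glo, 30 min, room temp) taken in the same wells as the beta-lactamase reporter assay; ER-beta-UAS-bla HEK293T cells exposed to DMSO-dissolved compounds for 16 hr at 37C in 2% charcoal-stripped FBS medium.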
# [5] = target: Androgen receptor (Homo sapiens) (UniProt P10275); experiment: qHTS assay to identify small molecule agonists of the androgen receptor (AR) signaling pathway in the presence of an antagonist (AID 1259381; calls by dose curve; further: nearly all actives have a fitted effect of over 15% in size)
# In short: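 Luciferase read-out (ONE-Glo, 30min room temperature) in MDA-kb2 MMTV-reporter cells; agonist mode run in presence of AR antagonist nilutamide, 3.0uM final. Compounds tested as 15-point series, 16hr exposure at 37C, 0% CO2.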
# [6] = qHTS assay to identify small molecule antagonists of the estrogen receptor beta (ER-beta) signaling pathway - cell viability counter screen (AID 1259382); further: series mostly up to about 92 µM; nearly all actives have a fitted effect of over 55% in size
# In short: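 Luminescent ATP read-out (CellTiter-Glo, 30 min, RT) taken in the same wells as the bla reporter assay. HEK293T ER-beta-UAS-bla cells in 2% charcoal-stripped FBS were exposed to compounds with 1nM E2 for 16 hr at 37C.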
# [7] = target: Estrogen receptor (Homo sapiens) (UniProt P03372); experiment: qHTS assay to identify small molecule agonists of the estrogen receptor alpha (ER-alpha) signaling pathway in the presence of an antagonist (AID 1259383; calls by dose curve; further: top concentration of the series differs between compounds; nearly all actives have a fitted effect of over 15% in size)
# In short: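 Luciferase luminescence (ONE-Glo, 30min at room temperature) measured in VM7Luc4E2 cells after 22hr compound exposure at 15 concentrations, with 10.0nM ICI-182,780 final present; cells express endogenous ER-alpha and carry four EREs upstream of luciferase.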
# [8] = qHTS assay to identify small molecule agonists or antagonists of the thyroid stimulating hormone receptor (TSHR) signaling pathway - wild type cell line counter screen (AID 1259384; calls by dose curve)
# In short: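 Wild-type HEK293 cells were plated 18 h at 37 C/5% CO2, pin-dosed with compound plus Ro20-1724 medium, held 30 min at room temperature, then given cAMP-d2 and anti-cAMP-cryptate; fluorescence was read after 1 h. Fifteen concentrations, triplicate.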
# [9] = target: Thyrotropin receptor (Homo sapiens) (UniProt P16473); experiment: qHTS assay to identify small molecule antagonists of the thyroid stimulating hormone receptor (TSHR) signaling pathway (AID 1259385; calls by dose curve; further: nearly all actives have a fitted effect of over 20% in size)
# In short: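 TSHR-HEK293 cells were plated and held 18 h at 37C/5% CO2, then given compound plus Ro20-1724 and stimulated with TSH at 1.5 ng/mL final. After 30 min at room temperature, cAMP was detected with cAMP-d2/anti-cAMP-cryptate (1 h) by fluorescence.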
# [10] = qHTS assay to identify small molecule agonists of the estrogen receptor alpha (ER-alpha) signaling pathway in the presence of an antagonist - cell viability counter screen (AID 1259386);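 further: series mostly up to about 92 µM; cells exposed to compounds for 22 h at 37 °C before the viability read; nearly all actives have a fitted effect of over 30% in size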
# In short: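 Read-out: CellTiter-Fluor fluorescence after 1hr reagent incubation, measured in the same wells as the luciferase readout. VM7Luc4E2 cells were exposed to 15 compound concentrations with 10.0nM ICI-182,780 for 22hr at 37C.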
# [11] = target: Progesterone receptor (Homo sapiens) (UniProt P06401); experiment: qHTS assay to identify small molecule agonists of the progesterone receptor (PR) signaling pathway (AID 1346784; calls by dose curve; further: nearly all actives have a fitted effect of over 30% in size)
# In short: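 Agonist mode, quantitative HTS format in a HEK 293T line expressing a UAS-controlled beta-lactamase reporter; 16 hr compound exposure at 37C in 2% charcoal-stripped FBS, then LiveBLAzer B/G FRET fluorescence.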
# [12] = target: Progesterone receptor (Homo sapiens) (UniProt P06401); experiment: qHTS assay to identify small molecule antagonists of the progesterone receptor (PR) signaling pathway (AID 1346795; active means well fitted inhibition curve with a large enough effect in the signal ratio in the repeat runs, not every such curve was filed as active; the % refers to the signal ratio; further: potency means the concentration at half of the fitted maximal effect)
# In short: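 HEK293T PR-UAS-bla reporter cells in charcoal-stripped serum (2%) received compound after a 6 hr settling period, followed by R5020 agonist at 1 nM final; 16 hr incubation preceded the FRET substrate step and fluorescence measurement.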
# [13] = qHTS assay to identify small molecule antagonists of the progesterone receptor (PR) signaling pathway - cell viability counter screen (AID 1346798); further: nearly all actives have a fitted effect of over 50% in size; further: potency means the concentration at half of the fitted maximal effect
# In short: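 Same-well multiplex: after 16 hr at 37C with compound and R5020 stimulation, HEK293T cells carrying a UAS-bla reporter received LiveBLAzer substrate (2 hr RT), then CellTiter-Glo (30 min RT) for luminescent viability.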
# [14] = qHTS assay to identify small molecule antagonists of the TGF-beta/Smad signaling pathway - cell viability counter screen (AID 1346824); further: nearly all actives have a fitted effect of over 50% in size
# In short: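 SBE-bla HEK 293T cells were plated overnight at 37 C, then given compounds in DMSO plus TGF-beta1 (added as 0.25 ng/mL solution) for 5 hr. After the bla read, CellTiter-Glo was added to the same wells and luminescence read after 30 min at room temperature.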
# [15] = qHTS assay to identify small molecule agonists of the TGF-beta/Smad signaling pathway - cell viability counter screen (AID 1346829); further: top concentration of the series differs between compounds; nearly all actives have a fitted effect of over 45% in size
# In short: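 CellTiter-Glo luminescence readout; SBE-bla HEK 293T cells, overnight plating, compound 5 hr at 37 C/5% CO2, then bla substrate 2 hr RT, then CellTiter-Glo 30 min RT.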
# [16] = target: Thyrotropin-releasing hormone receptor (Homo sapiens) (UniProt P34981); experiment: qHTS assay to identify small molecule antagonists of the thyrotropin-releasing hormone receptor (TRHR) signaling pathway (AID 1346877; active means well fitted inhibition curve with a large enough effect in the repeat runs, not every such curve was filed as active; further: series mostly up to about 51 µM)
# In short: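 HEK293/TRHR cells, 18 h, 37 °C; Ca2+ dye 2 h; cpd 5 min RT; TRH 1 nM final; fluorescence read 3 min, 1 s intervals; 15 concs, triplicate.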
# [17] = target: Estrogen receptor beta (Homo sapiens) (UniProt Q92731); experiment: qHTS assay to identify small molecule agonists of the estrogen receptor beta (ER-beta) signaling pathway (AID 1259377; active means well fitted activation curve with a large enough effect in the signal ratio in the repeat runs, not every such curve was filed as active; the % refers to the signal ratio)
# In short: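 A UAS-controlled beta-lactamase reporter in ER-beta-UAS-bla HEK293T cells reports receptor activation. Compounds act for 16 hr at 37C in 2% charcoal-stripped serum, and a FRET substrate is read by fluorescence after 2 hours.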
# [18] = qHTS assay to identify small molecule agonists of the TGF-beta/Smad signaling pathway (AID 1346859; active means well fitted activation curve with a large enough effect in the signal ratio in the repeat runs, not every such curve was filed as active; the % refers to the signal ratio; further: series mostly up to about 77 µM)
# In short: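 Smad-responsive beta-lactamase reporter cells (HEK 293T) received compounds from DMSO stocks after overnight attachment, were incubated 5 hr, then treated 2 hr with FRET substrate before dual-emission fluorescence measurement (405 nm excitation).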
# [19] = qHTS assay to identify small molecule agonists of the progesterone receptor (PR) signaling pathway - cell viability counter screen (AID 1346799; calls by dose curve; further: nearly all actives have a fitted effect of over 45% in size; further: potency means the concentration at half of the fitted maximal effect)
# In short: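 Counter screen for cytotoxicity: compound-treated PR-UAS-bla HEK293T cells (16 hr, 37C, 5% CO2) were assayed with CellTiter-Glo, luminescence measured after 30 min at room temperature.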
# [20] = target: Estrogen receptor beta (Homo sapiens) (UniProt Q92731); experiment: qHTS assay to identify small molecule antagonists of the estrogen receptor beta (ER-beta) signaling pathway (AID 1259378; active means well fitted inhibition curve with a large enough effect in the signal ratio in the repeat runs, not every such curve was filed as active; the % refers to the signal ratio)
# In short: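 ER-beta-UAS-bla HEK293T (GripTite) cells in 2% charcoal-stripped FBS medium were preincubated 6 hr at 37C, dosed with compound, then stimulated with 1 nM E2 (final) for 16 hr; beta-lactamase reporter read by B/G FRET fluorescence after 2 hr substrate loading.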
# Chain of Thyrotropin receptor (Homo sapiens) (P16473 whole entry, looked up): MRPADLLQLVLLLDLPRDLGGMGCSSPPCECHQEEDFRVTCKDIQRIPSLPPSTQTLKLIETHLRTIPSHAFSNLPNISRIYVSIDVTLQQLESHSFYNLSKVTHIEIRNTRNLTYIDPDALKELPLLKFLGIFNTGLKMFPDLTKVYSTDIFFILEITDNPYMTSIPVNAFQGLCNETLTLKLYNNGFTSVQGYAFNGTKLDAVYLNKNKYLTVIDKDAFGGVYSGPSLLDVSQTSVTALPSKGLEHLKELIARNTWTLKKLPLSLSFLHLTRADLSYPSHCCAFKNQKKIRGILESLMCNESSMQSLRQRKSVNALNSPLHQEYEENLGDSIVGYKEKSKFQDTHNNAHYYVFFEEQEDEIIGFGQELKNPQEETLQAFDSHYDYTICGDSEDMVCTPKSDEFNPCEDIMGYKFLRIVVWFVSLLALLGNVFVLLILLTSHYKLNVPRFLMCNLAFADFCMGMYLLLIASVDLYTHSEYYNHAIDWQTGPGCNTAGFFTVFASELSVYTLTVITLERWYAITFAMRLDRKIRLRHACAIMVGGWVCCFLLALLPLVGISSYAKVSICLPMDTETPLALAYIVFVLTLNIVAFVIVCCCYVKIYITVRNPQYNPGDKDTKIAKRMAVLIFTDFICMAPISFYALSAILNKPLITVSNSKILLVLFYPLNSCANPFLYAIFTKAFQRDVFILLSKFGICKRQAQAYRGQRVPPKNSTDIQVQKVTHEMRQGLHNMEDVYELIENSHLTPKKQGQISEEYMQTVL
# Chain of Estrogen receptor beta (Homo sapiens) (Q92731 whole entry, looked up): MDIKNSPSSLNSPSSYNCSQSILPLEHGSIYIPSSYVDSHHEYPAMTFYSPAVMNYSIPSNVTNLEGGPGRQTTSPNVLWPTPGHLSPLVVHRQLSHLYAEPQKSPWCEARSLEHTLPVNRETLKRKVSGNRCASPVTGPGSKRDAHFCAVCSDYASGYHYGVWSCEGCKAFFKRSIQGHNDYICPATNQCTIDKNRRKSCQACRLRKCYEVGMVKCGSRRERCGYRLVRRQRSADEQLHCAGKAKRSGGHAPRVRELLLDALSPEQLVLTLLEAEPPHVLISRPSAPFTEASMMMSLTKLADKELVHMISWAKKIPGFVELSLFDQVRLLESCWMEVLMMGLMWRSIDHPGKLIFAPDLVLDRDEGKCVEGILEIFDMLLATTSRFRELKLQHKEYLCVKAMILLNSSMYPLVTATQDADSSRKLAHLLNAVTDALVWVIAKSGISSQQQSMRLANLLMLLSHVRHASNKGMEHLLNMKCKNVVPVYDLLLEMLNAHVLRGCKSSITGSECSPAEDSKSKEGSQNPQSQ
# Chain of Thyrotropin-releasing hormone receptor (Homo sapiens) (P34981 whole entry, looked up): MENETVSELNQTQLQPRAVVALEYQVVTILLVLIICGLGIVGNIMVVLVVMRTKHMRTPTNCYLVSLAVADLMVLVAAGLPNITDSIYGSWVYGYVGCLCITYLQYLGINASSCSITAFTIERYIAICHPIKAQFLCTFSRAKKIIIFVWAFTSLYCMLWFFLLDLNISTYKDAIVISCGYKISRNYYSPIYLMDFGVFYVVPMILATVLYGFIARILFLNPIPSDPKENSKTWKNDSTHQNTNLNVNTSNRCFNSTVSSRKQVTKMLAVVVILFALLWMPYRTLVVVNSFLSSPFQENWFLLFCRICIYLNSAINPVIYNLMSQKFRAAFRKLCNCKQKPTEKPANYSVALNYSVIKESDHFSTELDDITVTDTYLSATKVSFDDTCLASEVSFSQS
# Chain of Estrogen receptor (Homo sapiens) (P03372 whole entry, looked up): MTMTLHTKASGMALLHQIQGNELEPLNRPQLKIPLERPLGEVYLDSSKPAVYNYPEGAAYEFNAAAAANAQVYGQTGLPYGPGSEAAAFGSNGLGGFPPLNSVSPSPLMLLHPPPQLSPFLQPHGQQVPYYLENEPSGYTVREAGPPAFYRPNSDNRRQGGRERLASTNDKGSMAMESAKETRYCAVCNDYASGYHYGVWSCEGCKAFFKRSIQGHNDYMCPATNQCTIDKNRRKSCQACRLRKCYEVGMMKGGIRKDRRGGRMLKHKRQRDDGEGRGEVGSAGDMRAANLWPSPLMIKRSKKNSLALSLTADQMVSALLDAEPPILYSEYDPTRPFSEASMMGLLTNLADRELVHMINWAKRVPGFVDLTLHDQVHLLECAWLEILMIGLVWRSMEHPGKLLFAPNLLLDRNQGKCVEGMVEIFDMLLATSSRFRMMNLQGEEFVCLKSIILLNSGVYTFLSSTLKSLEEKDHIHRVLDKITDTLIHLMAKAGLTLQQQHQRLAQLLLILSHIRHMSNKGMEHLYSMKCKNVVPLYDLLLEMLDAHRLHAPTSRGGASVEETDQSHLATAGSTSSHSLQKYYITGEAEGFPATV
# Chain of Progesterone receptor (Homo sapiens) (P06401 whole entry, looked up): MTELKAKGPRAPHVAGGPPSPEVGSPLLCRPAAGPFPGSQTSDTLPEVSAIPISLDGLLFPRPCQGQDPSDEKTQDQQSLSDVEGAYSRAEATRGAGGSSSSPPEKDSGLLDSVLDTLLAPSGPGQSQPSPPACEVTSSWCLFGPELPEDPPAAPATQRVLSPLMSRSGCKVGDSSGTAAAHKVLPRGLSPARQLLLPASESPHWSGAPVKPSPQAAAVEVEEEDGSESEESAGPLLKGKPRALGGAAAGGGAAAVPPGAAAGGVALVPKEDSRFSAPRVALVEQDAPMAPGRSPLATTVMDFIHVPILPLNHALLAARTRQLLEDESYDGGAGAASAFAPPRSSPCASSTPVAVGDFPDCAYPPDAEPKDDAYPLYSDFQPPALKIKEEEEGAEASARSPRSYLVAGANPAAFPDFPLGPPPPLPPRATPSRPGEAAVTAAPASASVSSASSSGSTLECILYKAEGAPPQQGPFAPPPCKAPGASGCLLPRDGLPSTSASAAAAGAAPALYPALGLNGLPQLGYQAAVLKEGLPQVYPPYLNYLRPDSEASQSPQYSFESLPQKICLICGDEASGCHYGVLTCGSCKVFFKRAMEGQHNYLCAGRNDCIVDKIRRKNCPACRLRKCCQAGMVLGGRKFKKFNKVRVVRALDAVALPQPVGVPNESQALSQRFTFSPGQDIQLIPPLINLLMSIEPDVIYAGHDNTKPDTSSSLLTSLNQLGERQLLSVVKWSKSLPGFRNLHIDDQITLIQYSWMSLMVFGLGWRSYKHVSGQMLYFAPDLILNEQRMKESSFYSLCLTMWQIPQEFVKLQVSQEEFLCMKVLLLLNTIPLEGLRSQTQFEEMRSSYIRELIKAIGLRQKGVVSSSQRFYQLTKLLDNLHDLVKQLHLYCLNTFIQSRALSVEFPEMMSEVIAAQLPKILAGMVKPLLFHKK
# Chain of Androgen receptor (Homo sapiens) (P10275 whole entry, looked up): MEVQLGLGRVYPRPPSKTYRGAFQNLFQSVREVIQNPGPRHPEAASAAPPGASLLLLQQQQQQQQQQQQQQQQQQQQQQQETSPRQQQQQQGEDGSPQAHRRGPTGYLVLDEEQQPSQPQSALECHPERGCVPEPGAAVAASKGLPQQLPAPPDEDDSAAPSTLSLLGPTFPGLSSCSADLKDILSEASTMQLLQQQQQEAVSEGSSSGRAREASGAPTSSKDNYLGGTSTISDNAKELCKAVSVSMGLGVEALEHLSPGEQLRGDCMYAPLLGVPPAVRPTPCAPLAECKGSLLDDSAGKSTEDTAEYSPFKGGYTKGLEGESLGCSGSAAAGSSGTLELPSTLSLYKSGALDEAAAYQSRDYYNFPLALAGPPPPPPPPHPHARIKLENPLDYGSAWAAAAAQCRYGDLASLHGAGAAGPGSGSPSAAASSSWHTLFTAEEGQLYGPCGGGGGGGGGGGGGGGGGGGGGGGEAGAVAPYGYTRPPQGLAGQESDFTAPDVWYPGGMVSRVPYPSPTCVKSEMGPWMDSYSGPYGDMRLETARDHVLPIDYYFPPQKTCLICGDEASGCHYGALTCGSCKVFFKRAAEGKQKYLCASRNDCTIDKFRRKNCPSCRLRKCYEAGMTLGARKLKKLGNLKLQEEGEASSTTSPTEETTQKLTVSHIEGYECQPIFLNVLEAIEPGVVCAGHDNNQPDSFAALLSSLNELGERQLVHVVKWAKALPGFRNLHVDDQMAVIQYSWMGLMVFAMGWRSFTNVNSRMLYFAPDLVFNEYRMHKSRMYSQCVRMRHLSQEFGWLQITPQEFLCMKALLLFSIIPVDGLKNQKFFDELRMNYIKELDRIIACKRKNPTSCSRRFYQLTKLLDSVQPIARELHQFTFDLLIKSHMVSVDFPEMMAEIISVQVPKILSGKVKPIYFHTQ
SMILES,Potency [1],Potency [2],Potency [3],Potency [4],Potency [5],Potency [6],Potency [7],outcome [8],Potency [9],outcome [10],Potency [11],Potency [12],Potency [13],outcome [14],outcome [15],outcome [16],outcome [17],outcome [18],Potency [19],Potency [20]
Cc1c(F)cc2c(=O)c(C(=O)O)cn3c2c1CCC3C (centres undefined),inactive,inactive,inactive,inactive,inactive,inactive,inactive,inactive,inactive,inactive,inactive,inactive,inactive,inactive,inactive,inactive,–,–,–,–
COc1ccc(N=[N+]([O-])c2ccc(OC)cc2)cc1,0.121 µM (active),inactive,inactive,–,–,–,inactive,inactive,inactive,inactive,–,inactive,–,inactive,inactive,–,inactive,inactive,–,–
CN1[C@@H]2CC[C@H]1CC(NC(=O)n1c(=O)[nH]c3ccccc31)C2 (some centres undefined),inactive,inactive,–,inactive,inactive,inactive,inactive,–,–,inactive,inactive,inactive,inactive,inactive,inactive,–,inactive,inactive,inactive,–
CCCCCCCCCCCl,inactive,inactive,inactive,inactive,–,inactive,inactive,–,–,inactive,inactive,inactive,–,inactive,inactive,inactive,–,inactive,inactive,–
C=CC(=O)OCCCCCC,inactive,inactive,inactive,inactive,–,inactive,–,inactive,inactive,inactive,inactive,–,inactive,inactive,inactive,inactive,–,inactive,inactive,–
C=C(C)C(=O)NCCC[N+](C)(C)C,inactive,inactive,inactive,inactive,–,inactive,inactive,inactive,–,–,inactive,–,–,inactive,–,–,–,inactive,–,–
NC1CCN(c2cccc(Cl)n2)CC1,inactive,1.33 µM (active),inactive,inactive,inactive,inactive,–,–,–,inactive,inactive,inactive,inactive,inactive,inactive,inactive,–,inactive,inactive,inactive
C=C(C)C(=O)OCCC(C)OC(=O)C(=C)C (centres undefined),inactive,inactive,inactive,inactive,–,inactive,inactive,inactive,inactive,inactive,inactive,inactive,inactive,inactive,inactive,inactive,–,inactive,inactive,–
CSc1nc(NC2CC2)nc(NC(C)(C)C)n1,inactive,1.54 µM (active),inactive,inactive,–,–,–,–,–,inactive,inactive,61.1 µM (active),inactive,inactive,inactive,–,–,inactive,inactive,–
O=C(O)CCNC(=O)c1ccc(N=Nc2ccc(O)c(C(=O)O)c2)cc1,inactive,–,–,inactive,–,inactive,inactive,inactive,inactive,–,inactive,inactive,inactive,inactive,inactive,inactive,inactive,inactive,–,inactive
CCCCc1ccc2cccc(S(=O)(=O)O)c2c1,inactive,–,inactive,inactive,inactive,inactive,inactive,inactive,inactive,inactive,inactive,–,inactive,inactive,inactive,–,inactive,inactive,inactive,–
CCCCCN(CCCCC)C(=O)C(CCC(=O)O)NC(=O)c1ccc(Cl)c(Cl)c1 (centres undefined),inactive,inactive,inactive,–,inactive,–,inactive,inactive,inactive,inactive,inactive,–,–,inactive,inactive,inactive,–,inactive,–,–
OCCCCCCO,inactive,inactive,inactive,55.1 µM (active),–,–,–,–,–,inactive,–,–,61.9 µM (active),inactive,–,inactive,–,inactive,19.6 µM (active),–
c1ccc2cnncc2c1,inactive,inactive,inactive,inactive,–,–,inactive,inactive,inactive,inactive,inactive,inactive,inactive,inactive,inactive,inactive,–,inactive,inactive,–
CC1(C)SC(C)(C)SC(C)(C)S1,inactive,–,inactive,inactive,inactive,inactive,inactive,inactive,inactive,inactive,inactive,inactive,inactive,inactive,–,–,inactive,inactive,inactive,inactive
